Assay results reported in PubChem BioAssay.

Assays:
[1] = system: Human papillomavirus type 1a protein E7 (residues 44-93); experiment: small molecules binding HPV E7 44-93 – biochemical, small-molecule microarray, residues 44-93, 635 nm fluorescence, primary screen (AID 1108); conditions: fluorescence 635 nm, higher = more signal;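 note: E7 fragment applied at 1 µg/mL in TBST for 1 h at 4 C; score combines spot fluorescence with its signal to noise ratio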
[2] = hepatitis C replication reporter changes, two-sided – Huh7 cells, luciferase reporter, HCV replication inhibitor project, primary screen (AID 1109); conditions: Huh7 HCV replicon luciferase reporter, 48 h; higher = more signal;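 note: huh7 hepatoma cells harbouring a luciferase neomycin HCV replicon reporter; luciferase luminescence as measure of HCV replicon replication; test concentration not given here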
[3] = molecular target: Left-right determination factor 2 (Homo sapiens) (UniProt O00292); experiment: small molecules binding LEFTY2 protein – biochemical, small-molecule microarray, 635 nm fluorescence scan, primary screen (AID 1110); conditions: higher = more signal
[4] = molecular target: Calmodulin-1 (Homo sapiens) (UniProt P0DP23); experiment: small molecules binding calmodulin-1 with EGTA – biochemical, small-molecule microarray, Cy5-labelled CALM1, profiling panel (AID 1111); conditions: Cy5-CALM1 binding fluorescence, higher = more signal;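 note: labelled calmodulin applied in Tris saline Tween buffer holding calcium plus EGTA and DTT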
[5] = molecular target: Calmodulin-1 (Homo sapiens) (UniProt P0DP23); experiment: small molecules binding Ca-loaded calmodulin-1 – biochemical, small-molecule microarray, Cy5-labelled CALM1, plus calcium, artefact control for SMM control-protein annotation, profiling panel (AID 1112); conditions: Cy5-CALM1 binding fluorescence, higher = more signal;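 note: score merges spot fluorescence with signal to noise from triplicate slides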
[6] = probe aWnt5a binding to arrayed compounds – biochemical, biotinylated probe, 635/667 nm fluorescence, primary screen (AID 1113); conditions: small-molecule microarray, higher = more signal;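 note: score merges 667 nm fluorescence intensity with signal-to-noise per printed feature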
[7] = probe aShh binding to arrayed compounds – biochemical, biotinylated probe, 635/667 nm fluorescence, primary screen (AID 1114); conditions: small-molecule microarray, higher = more signal;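 note: probe is biotin-labelled aShh protein from a stem cell growth factor screen; measures binding of labelled protein to compounds printed on the slide; score merges feature fluorescence at 667 nm with signal-to-noise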
[8] = probe aNog binding to arrayed compounds – biochemical, biotinylated probe, 635/667 nm fluorescence, primary screen (AID 1115); conditions: small-molecule microarray, higher = more signal;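 note: probe is biotinylated aNog protein used at 0.15 µg/mL for 1 h at 4 C; z-score combines 667 nm fluorescence of each spot with its signal to noise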
[9] = molecular target: Torsin-1A-interacting protein 1 (Homo sapiens) (UniProt Q5JTV8); experiment: compound microarray binding of lysate hLAP1 – cell lysate, small-molecule microarray, COS7 lysate, 635/667 nm fluorescence, primary screen (AID 1116); conditions: 635 nm fluorescence, higher = more signal
[10] = molecular target: Alpha-bungarotoxin (Bungarus multicinctus) (UniProt P60615); experiment: compounds binding labelled alpha-BTX control protein – biochemical, small-molecule microarray, Alexa647 label, 635/667 nm fluorescence, artefact control for SMM control protein annotation, profiling panel (AID 1117); conditions: alpha-BTX-A647 binding fluorescence, higher = more signal
Alpha-bungarotoxin (Bungarus multicinctus), sequence (P60615 whole entry, looked up): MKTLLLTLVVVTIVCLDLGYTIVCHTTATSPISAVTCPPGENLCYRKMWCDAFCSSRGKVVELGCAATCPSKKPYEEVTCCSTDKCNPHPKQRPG

Left-right determination factor 2 (Homo sapiens), sequence (O00292 whole entry, looked up): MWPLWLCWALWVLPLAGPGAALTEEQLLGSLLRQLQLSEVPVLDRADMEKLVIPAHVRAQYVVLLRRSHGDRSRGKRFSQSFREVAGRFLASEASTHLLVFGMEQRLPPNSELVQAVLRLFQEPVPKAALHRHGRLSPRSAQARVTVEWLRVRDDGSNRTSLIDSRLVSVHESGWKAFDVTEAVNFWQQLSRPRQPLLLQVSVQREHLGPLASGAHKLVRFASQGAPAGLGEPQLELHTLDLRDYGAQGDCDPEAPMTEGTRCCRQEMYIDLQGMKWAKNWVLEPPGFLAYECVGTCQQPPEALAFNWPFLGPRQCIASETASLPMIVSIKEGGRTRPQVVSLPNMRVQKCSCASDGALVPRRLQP
Torsin-1A-interacting protein 1 (Homo sapiens), sequence (Q5JTV8 whole entry, looked up): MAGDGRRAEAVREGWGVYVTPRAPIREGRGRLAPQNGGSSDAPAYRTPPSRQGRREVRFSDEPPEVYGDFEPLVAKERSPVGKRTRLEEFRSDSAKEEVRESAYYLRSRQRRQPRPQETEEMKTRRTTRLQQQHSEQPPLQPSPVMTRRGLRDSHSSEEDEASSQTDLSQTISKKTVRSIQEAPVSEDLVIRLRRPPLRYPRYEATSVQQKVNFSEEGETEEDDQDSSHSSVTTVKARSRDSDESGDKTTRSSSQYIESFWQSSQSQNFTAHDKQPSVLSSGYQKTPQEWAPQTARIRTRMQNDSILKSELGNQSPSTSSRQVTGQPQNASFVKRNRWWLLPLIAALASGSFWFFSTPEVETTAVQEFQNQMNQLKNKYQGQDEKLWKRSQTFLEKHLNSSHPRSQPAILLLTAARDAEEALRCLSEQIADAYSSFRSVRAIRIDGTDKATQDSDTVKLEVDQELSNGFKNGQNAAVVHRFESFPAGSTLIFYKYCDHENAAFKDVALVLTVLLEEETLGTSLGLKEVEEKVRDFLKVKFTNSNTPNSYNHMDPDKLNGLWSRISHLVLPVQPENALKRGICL

| SMILES | composite z-score [1] | z-score [2] | composite z-score [3] | composite z-score [4] | composite z-score [5] | composite z-score [6] | composite z-score [7] | composite z-score [8] | composite z-score [9] | composite z-score [10] |
| --- | --- | --- | --- | --- | --- | --- | --- | --- | --- | --- |
| CN(C)C(=O)[C@@]1(Cc2ccccc2CN=[N+]=[N-])N=C(c2ccc(OCCCO)cc2)O[C@H]1c1ccccc1N=[N+]=[N-] | 1.45 | -2.99 | -0.553 | 1.73 | 1.11 | -0.191 | -0.138 | 1.84 | 2.26 | 1.93 |
| COC(=O)[C@@]1(Cc2ccc(F)cc2)[C@H]2c3cc(C(=O)N(C)C)n(Cc4ccc(OC(F)(F)F)cc4)c3C[C@H]2CN1C(=O)c1ccccc1 | 0.841 | 0.167 | 0.242 | 0.11 | -0.191 | -0.0758 | 0.442 | 0.0924 | -0.147 | 0.414 |
| COCCOC(=O)N1C(=O)[C@@]2(c3cc(C#CCNC(N)=O)ccc31)[C@H](C(N)=O)[C@H]1C(=O)O[C@H](c3ccccc3)[C@H](c3ccccc3)N1[C@@H]2c1ccccc1OCCO | 0.989 | -0.814 | 0.467 | 0.318 | -0.304 | -0.129 | -0.0977 | -0.288 | 1.26 | 1.06 |
| NCCCCCNC(=O)[C@@H]1C[C@@H]2C(=O)N[C@@H](CCCCN)C(=O)N2[C@@H]1c1ccc(O)cc1 | 1.37 | -1.48 | 1.15 | 1.44 | 0.325 | -0.0286 | 0.246 | -0.103 | 1.51 | 1.2 |
| CCOC(=O)C[C@H]1[C@H](OC(=O)c2ccccc2-c2ccccc2)[C@@H](NC(=O)c2ccc3ccccc3n2)c2cc(OCCCO)ccc2N1C(=O)Cc1ccc(OC)cc1 | 0.345 | -2.09 | 0.414 | -0.216 | -0.224 | -0.124 | -0.182 | -0.147 | 0.781 | 0.365 |
| COc1ccc(C(=O)Nc2ccc(CN3C(=O)[C@]4(O[C@H](CC(=O)N5Cc6ccccc6C[C@H]5CO)[C@@H]([Si](C)(C)c5ccc(OC)cc5)[C@@H]4C)c4ccccc43)cc2)cc1 | 1.33 | -3.58 | 0.575 | 0.301 | -0.376 | -0.128 | -0.232 | -0.31 | 0.795 | 1.31 |
| CN(C)C(=O)[C@]1(Cc2ccccc2CN=[N+]=[N-])N=C(c2ccc(OCCCO)cc2)O[C@@H]1c1ccccc1 | 1.47 | -3.37 | -0.0728 | 1.56 | 0.596 | 0.0337 | 0.792 | 1.05 | 1.39 | 1.92 |
| COc1ccc(C#Cc2ccc3c(c2)[C@]2(C(=O)N3)[C@H](c3ccc(O)cc3)N3[C@H](c4ccccc4)[C@H](c4ccccc4)OC(=O)[C@H]3[C@@H]2C(=O)Nc2nc3ccccc3s2)cc1 | 1.26 | -1.13 | 0.739 | 1.11 | 0.495 | -0.0685 | -0.0813 | 0.352 | 1.22 | 1.25 |
| CC(C)[Si]1(C(C)C)OCc2cc(-c3ccc(-c4ccc(Cl)c(Cl)c4)o3)nc(-c3ccccc3)c21 | -0.922 | -1.16 | -1.59 | -0.856 | -0.341 | -0.16 | 0.0121 | -0.418 | -1.16 | -0.597 |
| CC(C)[Si](C#C[Si](C(C)C)(C(C)C)C(C)C)(O[C@H](c1ccccc1)c1cn(Cc2ccccc2)nn1)C(C)C | 1.06 | -0.0298 | 0.637 | 0.192 | -0.774 | -0.0794 | -0.0769 | 0.256 | 0.352 | 0.717 |
| O=C1NC(=O)C2C1C=CC(C(O)c1ccco1)N2Nc1ccc(Cl)cc1Cl (stereo not given) | 0.478 | -0.664 | -0.39 | 0.317 | 0.381 | -0.152 | 0.111 | -0.3 | 0.478 | 0.396 |
| CC(c1ccccc1)C(O)C1C=CC2C(=O)N(C)C(=O)C2N1Nc1ccccc1 (stereo not given) | 1.23 | -0.684 | -0.541 | 2 | 0.735 | 0.157 | 0.208 | 0.462 | 0.694 | 2.06 |
| COc1ccc([Si](C)(C)[C@@H]2[C@@H](CC(=O)N(CCO)Cc3ccccc3)O[C@]3(C(=O)N(Cc4cccc(N5CCCCC5=O)c4)c4ccccc43)[C@H]2C)cc1 | 0.846 | -3.89 | 0.478 | 0.822 | 0.645 | 0.0825 | 0.128 | 1.73 | 0.761 | 0.672 |
| CCOc1cc(C(O)C2C=CC3C(=O)NC(=O)C3N2Nc2ccc(Cl)cc2Cl)ccc1O (stereo not given) | -1.7 | 0.822 | -1.18 | -0.07 | -0.0008 | -0.154 | 0.0062 | 0.119 | 0.0975 | -0.0945 |
| CCCCC(CC)C(O)C1C=CC2C(=O)N(c3ccccc3)C(=O)C2N1Nc1ccc(C#N)cc1 (stereo not given) | 1.44 | -0.67 | 0.111 | 1.35 | 0.467 | 0.267 | 0.348 | 1.97 | 0.336 | 1.45 |
| COc1ccc([Si](C)(C)[C@@H]2[C@@H](CCO)O[C@]3(C(=O)N(Cc4cccc(NC(=O)[C@H](C)O)c4)c4ccccc43)[C@H]2C)cc1 | 1.36 | -5.17 | 0.0544 | 0.953 | -0.204 | 0.0998 | 0.223 | 0.638 | 0.999 | 0.756 |
| CCOC(=O)C1=C[C@@H](c2ccccc2)N(S(=O)(=O)c2ccc(C)cc2)[C@H]1c1ccc(OC)cc1 | 0.796 | -1.92 | 0.976 | 1.6 | 0.736 | 0.661 | 0.926 | 1.25 | 0.118 | 1.24 |
| NC(=O)NCC#Cc1ccc2c(c1)[C@]1(C(=O)N2)[C@H](C(=O)N2CCN(c3ncccn3)CC2)[C@H]2C(=O)O[C@H](c3ccccc3)[C@H](c3ccccc3)N2[C@@H]1c1ccc(O)cc1 | 1.23 | -0.437 | 0.728 | 0.313 | -0.156 | 0.108 | 0.296 | -0.524 | 0.498 | 0.677 |
| C=CCNC(=O)[C@@H]1[C@H]2C(=O)O[C@H](c3ccccc3)[C@H](c3ccccc3)N2[C@H](c2ccc(O)cc2)[C@@]12C(=O)N(C(=O)OCCOC)c1ccc(C#CC3=CCCCC3)cc12 | 1.36 | -2.14 | 0.588 | 0.544 | -0.0251 | -0.0685 | -0.0769 | 0.185 | 0.319 | 0.662 |
| COC(=O)C(CC#Cc1ccc2c(c1)[C@]1(C(=O)N2)[C@H](c2ccc(O)cc2)N2[C@H](c3ccccc3)[C@H](c3ccccc3)OC(=O)[C@H]2[C@@H]1C(=O)NC[C@H](O)c1ccccc1)C(=O)OC | 0.829 | -1.04 | 0.337 | 0.175 | -0.102 | -0.0606 | -0.0709 | 0.0169 | 1.24 | 0.624 |
| CCCC=C(CCC)[C@@H](NC(=O)c1cccs1)c1ccc(C(=O)OC)cc1 | 0.805 | -0.122 | 0.698 | 0.318 | -0.276 | 1.34 | 2.03 | 2.91 | 0.406 | 0.159 |
| C=C(/C(=C/C[C@H](OC(=O)c1ccncc1)c1ccc(CO)o1)c1cnc2ccccc2c1)C(C)C | 1.38 | -2.1 | 0.957 | 0.544 | -0.0351 | 0.0474 | -0.15 | 0.181 | 0.854 | 0.999 |
| O=C1C[C@]2(c3ccc([N+](=O)[O-])cc3)C(=O)N(C3CC3)c3cc(CO)ccc3[C@H]2N1CC12CC3CC(CC(C3)C1)C2 | 0.471 | -0.479 | -1.6 | -0.448 | -0.87 | -0.148 | -0.124 | 0.632 | -0.604 | -0.444 |
| NCCCCCNC(=O)[C@H]1C[C@H]2C(=O)N3CCC[C@H]3C(=O)N2[C@H]1c1cccc(OCCO)c1 | 1.32 | 0.5 | -0.397 | 1.35 | 0.684 | 0.0375 | 0.14 | -0.403 | 1.17 | 1.24 |
| CCOC(=O)C[C@H]1[C@H](OC(=O)c2ccc(C(=O)c3ccccc3)cc2)[C@@H](NC(=O)C2CCCCC2)c2cc(OCCCO)ccc2N1C(=O)c1ccc2ccccc2n1 | 1.3 | 0.0574 | 0.752 | 0.711 | -0.102 | 0.0552 | -0.243 | -0.244 | 0.805 | 0.673 |
